Compound activity: PubChem, several laboratories
Sampled rows, rich in hits. Any-hit rate of the full collection: about 1.2%.
EBV LMP1 NFkB: reduces LMP1-driven NF-kappaB luciferase signal. LMP1-induced NF-kappaB luciferase reporter cells, luminescence. inhibition, % at 12.5 µM. 0.69% of 350,000 active; in the data active means inhibition above about 41%;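 further: 0% = neutral control wells and 100% = reference inhibitor control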
NCOA2 inhibitor: human SRC2 (NCOA2) inhibition; AID 651957; inhibition, % at 9 µM; HEK293 GAL4-SRC2 luciferase reporter, luminescence; 0.17% of 370,000 active;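 active means inhibition above the mean inhibition of all tested compounds plus 3 SD, set per campaign, cut at about 52% in these data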;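 further: 0% = DMSO treated cells and 100% = cells given Gossypol at 36 µM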
SRC1 inh: human NCOA1 inhibition; inhibition, % at 3.6 µM; AID 588354; HEK293 GAL4-SRC1 luciferase reporter, luminescence; 0.12% of 360,000 active;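 active means inhibition above the campaign mean plus 3 SD, with each screening campaign given its own cutoff, cut at about 60% in these data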;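 further: 0% = DMSO treated cells and 100% = gossypol at 36 µM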
NR5A2 inv ag: NR5A2 inverse agonism in reporter assay; O00482; HEK293T StAR-luciferase reporter, LRH-1 transfected, 24 h; inhibition, % at 3.6 µM; 0.13% of 360,000 active;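 active means inhibition above the mean inhibition of all tested compounds plus 3 SD, cut at about 73% in these data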;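 further: 0% = DMSO wells and 100% = reporter-only cells lacking LRH-1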
Target sequence (O00482 whole entry, looked up): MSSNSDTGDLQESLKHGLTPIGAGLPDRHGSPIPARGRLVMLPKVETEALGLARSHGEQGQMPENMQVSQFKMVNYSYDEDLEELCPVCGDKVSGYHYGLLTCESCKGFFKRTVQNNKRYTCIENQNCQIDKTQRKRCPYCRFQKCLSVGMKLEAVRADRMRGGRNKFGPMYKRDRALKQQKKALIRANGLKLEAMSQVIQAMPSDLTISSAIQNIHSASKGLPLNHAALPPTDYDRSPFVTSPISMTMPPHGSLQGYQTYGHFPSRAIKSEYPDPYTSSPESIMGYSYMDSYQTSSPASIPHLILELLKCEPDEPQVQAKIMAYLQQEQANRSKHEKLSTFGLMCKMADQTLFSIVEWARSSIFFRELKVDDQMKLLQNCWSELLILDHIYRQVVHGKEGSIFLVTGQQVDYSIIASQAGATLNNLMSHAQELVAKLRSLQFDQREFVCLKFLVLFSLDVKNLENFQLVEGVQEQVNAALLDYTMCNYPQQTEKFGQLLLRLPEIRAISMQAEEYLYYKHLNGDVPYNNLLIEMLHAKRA
SRC3 inh: human NCOA3 inhibition. Q9Y6Q9. HEK293 GAL4-SRC3 luciferase reporter, luminescence. inhibition, % at 3.6 µM. 0.17% of 360,000 active;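 active means inhibition above a per-campaign cutoff, the mean of all compounds plus 3 SD, cut at about 60% in these data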;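 further: 0% = DMSO-treated cells and 100% = gossypol-treated cells at 36 µM; higher means less SRC3-driven luciferase light from the GAL4 reporter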
Shn3 inh set2: inhibitors of Schnurri-3 3'UTR reporter in osteoblasts; Clone20 osteoblast Shn3 3'UTR firefly luciferase, 24 h; 0.52% of 360,000 active; inhibition, % at 12.5 µM;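 active means mean inhibition of at least 75% with every replicate also reaching 75%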;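 further: 0% = median of neutral control wells and 100% = pilot-screen positive control compound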
Numbers without * were called inactive; u = inconclusive; x = no result shown; ! = not confirmed by another sample.

SMILES	EBV LMP1 NFkB	NCOA2 inhibitor	SRC1 inh	NR5A2 inv ag	SRC3 inh	Shn3 inh set2
CC(C)CC(=O)NC(c1cccs1)c1ccc2cccnc2c1O (stereo unspecified)	37	x	1	10	8	89*
COc1ccc(/C(C)=N/NC(=O)c2cccc(S(=O)(=O)N3CCCC3)c2)c(O)c1	16	22	6	6	35	88*
CCCC(=O)Nc1ccccc1NC(=O)c1ccc2c(c1)OCO2	78*	11	-1	3	16	3
C=C1C(=O)C23CCC4C(C)(C(=O)OC)CCCC4(C)C2CCC1(O)C3 (stereo unspecified)	62*	68*	36	42	10	96*
O=C(O)c1ccccc1Nc1cccc(OCc2ccc3ccccc3n2)c1	82*	-29	-4	-14	-11	-16
Nc1nc(-c2ccc(NC(=O)c3ccco3)cc2)cs1	76*	-57	-109	-156	-87	-2
CC(C)Oc1ccccc1NC(=O)CSc1nc2ccccc2c(=O)n1C	10	4	26	1	17	67
CCOc1cc(C(=O)CSc2nnc(CNc3ccc(Cl)cc3)o2)ccc1NC(=O)CC	-6	24	-6	15	11	84*
CCCn1c(/C=N/Nc2nc3ccccc3[nH]2)nc2ccccc21	47*	-75	-38	-52	-26	74
O=C1NC(c2ccc(O)cc2)Nc2ccccc21 (stereo unspecified)	-7	-35	-31	-22	-15	-11
CC1CCN(Cc2c(C(=O)N/N=C/c3cc(Br)ccc3O)nnn2-c2nonc2N)CC1	49*	17	41	8	68*	u
C/C(=N/NC(=O)c1ccc(C(C)(C)C)cc1)c1ccccn1	47*	0	-9	-11	14	81
CCCCN(CC)Cc1ccc(CNC(=S)Nc2ccc(C)cc2Cl)o1	9	53*	15	9	36	70
CCC(OC(=O)c1ccc(S(C)(=O)=O)c([N+](=O)[O-])c1)C(=O)NC1C2CC3CC(C2)CC1C3 (stereo unspecified)	x	-18	-17	-18	-31	96*
Cc1cccc(-n2ncc3c(N(C)C4CCCCC4)ncnc32)c1	37	62*	81*	77*	81*	76
COc1cccc(/C=C2\CC3(OC(=O)c4cccc(F)c4)CCCN2C3)c1 (stereo unspecified)	x	13	x	x	x	x
CCOC(=O)c1c(NC(=O)c2nn(CC)cc2Br)sc(C)c1C	4	-20	-4	-2	7	84*
N#C/C(=C/c1ccc(N2CCOCC2)o1)c1ccc(Cl)cc1	-31	-7	-82	-37	-102	91*
CCOC(=O)c1cc2c(=Cc3ccc(N(C)C)cc3)c3ccccc3n2[n+]1C	10	-25	43	73*	52	u
COc1ccc2nc(C)cc(N/N=C/c3cccc(OC)c3O)c2c1	5	-12	-10	-4	-19	11
COc1cccc(-c2ccc3c(c2)[C@@H]2C[C@H]4[C@@H](CN2CC3)[C@H](C)ON4C)c1	x	-17	x	x	x	x
Cc1ccc(N=Nc2ccc(O)c3ncccc23)cc1	13	-18	-8	1	16	91*
CN(CCCOC(=O)c1cc2ccccc2o1)C1CN(Cc2cn(Cc3ccc([N+](=O)[O-])cc3)nn2)S(=O)(=O)C1 (stereo unspecified)	x	9	x	x	x	x
C=CC[n+]1c(-c2ccc(C)cc2)csc1Nc1ccc(NC(C)=O)cc1	39	84*	26	38	37	80
COc1ccc(/C=C/c2nc3ccccc3c(=O)o2)cc1	51*	77*	61	51	61	57
SMILES	EBV LMP1 NFkB	NCOA2 inhibitor	SRC1 inh	NR5A2 inv ag	SRC3 inh	Shn3 inh set2
CCn1cc(C(=O)NC(C)C23CC4CC(CC(C4)C2)C3)cn1 (stereo unspecified)	3	-14	-9	15	23	-19
CC(C)c1nnc(NC(=O)CCS(=O)(=O)Cc2ccccc2)s1	6	-39	0	0	12	-5
C=CCN=C1NC(c2ccccc2C(F)(F)F)C(C(=O)OC)=C(C)N1Cc1ccc(C(F)(F)F)cc1 (stereo unspecified)	x	3	x	x	x	x
CC(=O)NC(c1cccs1)c1cc(F)c2cccnc2c1O (stereo unspecified)	53*	19	34	55	30	84
Nc1nnc(SCC(=O)Nc2ccccc2N2CCOCC2)s1	4	-10	-6	-12	0	3
O=C(Nc1cccc(F)c1)c1cc(S(=O)(=O)N2CCC(C(=O)O)CC2)ccc1F	3	11	-5	-1	-2	-16
CC(=O)NC(CCS(C)(=O)=O)C(=O)Nc1c(C)cccc1C (stereo unspecified)	3	8	-12	24	-11	-8
O=C(O)c1cc(/C=C/c2ccc(N3CCOCC3)c([N+](=O)[O-])c2)nc2ccccc12	16	-1	9	-20	-16	6
NC1=NC(=O)/C(=C/c2cc(Br)c(O)c(Br)c2)S1	6	-5	2	-6	-3	-23
CCSc1nc2ccccc2n1C(=O)/C=C\c1ccc(OC)c(OC)c1	68*	10	-8	-2	30	-15
CN1CCN(Cc2nc3ccccc3c(=O)n2Cc2nc(-c3ccc4ccccc4c3)cs2)CC1	6	-23	-3	12	4	93*!
Cc1sc2nc(SCC(=O)c3ccc(O)c(O)c3)n(C)c(=O)c2c1C	x	-3	x	x	x	x
COc1ccc2[nH]c(C)c(CCN3C(=O)OC(C)(C)C3(C)O)c2c1 (stereo unspecified)	90*	7	-31	21	8	6
CN1CCN(CC(=O)Nc2cccc(S(=O)(=O)N(C)c3ccccc3)c2)CC1	74*	-2	-8	15	15	-44
COc1cccc(Cn2cc(COC(=O)NCC(C)C)nn2)c1	x	-31	x	x	x	x
CCOC(=O)[C@]12CCCC3=C1N(CCC3)C(=O)[C@@H](CC(=O)NCCC(C)C)C2	x	-21	x	x	x	x
CCSc1n[nH]c(=O)n1C	x	-6	x	x	x	x
C=CCN=C1NC(c2ccc(C(F)(F)F)cc2)C(C(=O)OC)=C(C)N1C (stereo unspecified)	x	-21	x	x	x	x
CCCCCN1CCCCC(NC(=O)c2ccc3ccccc3c2)C1=O (stereo unspecified)	x	4	x	x	x	x
O=[N+]([O-])c1ccc(/C=N/N=C/c2ccc([N+](=O)[O-])o2)o1	-17	-21	-63	5	-10	98*
COc1ccc(CCNC(=O)CSc2ccccc2)cc1OC	8	-51	-3	11	3	-4
CC(=O)N1CCN(C(=O)CN2C(=O)NC(C)(c3ccc4ccccc4c3)C2=O)CC1 (stereo unspecified)	-1	-13	1	20	2	6
C[C@@H]1C2CC(C/C2=N\NC(=O)c2ccncc2)C1(C)C (stereo partly specified)	72*	10	-45	-2	-1	7
C#CCNC(=O)C[C@H]1C[C@@]2(C(=O)OC)C(=C[C@H](C3CCCC3)O[C@@H]2C)N(CCc2ccc(OC)c(OC)c2)C1=O	x	-6	x	x	x	x
